Assay results published in ChEMBL document CHEMBL4513141, “CO-ADD screening of NIH (USA) - Clinical Collection” (2021).
Results with a measured potency or affinity are listed apart.

Each compound was assayed on Staphylococcus aureus. Conditions: Concentration 20 uM; ASSAY_TEST Inhibition of Bacterial Growth; detection method Absorption (OD600); MEDIA CAMHB; plate type 384well; NBS; CORNING #3640; time 18 hr.

| SMILES | Inhibition [%] |
| --- | --- |
| COc1cc(CNC(=O)CCCC/C=C\C(C)C)ccc1O [ZUCAPSAICIN] | 14.17 |
| CC(=O)[C@H]1CC[C@H]2[C@@H]3CCC4=CC(=O)CC[C@]4(C)[C@H]3CC[C@]12C [PROGESTERONE] | 12.63 |
| COc1ccc(CCN)cc1OC | 8.89 |
| CN1[C@@H](CC(=O)c2ccccc2)CCC[C@H]1C[C@H](O)c1ccccc1.Cl [LOBELINE HYDROCHLORIDE] | 13.97 |
| c1ccc2c3c([nH]c2c1)CNCC3 [TRYPTOLINE] | 7.42 |
| Cc1c(OCC(F)(F)F)ccnc1C[S+]([O-])c1nc2ccccc2[nH]1 (centres undefined) [LANSOPRAZOLE] | 16.66 |
| C[C@H](CCC(=O)O)[C@H]1CC[C@H]2[C@@H]3C(=O)C[C@@H]4CC(=O)CC[C@]4(C)[C@H]3CC(=O)[C@]12C [DEHYDROCHOLIC ACID] | 8.43 |
| C[C@]12Cc3c[nH]nc3C[C@@H]1CC[C@@H]1[C@@H]2CC[C@@]2(C)[C@H]1CC[C@]2(C)O [STANOZOLOL] | -5.12 |
| C[N+]1(C)CCCC(OC(=O)C(O)(c2ccccc2)c2ccccc2)C1.[Br-] (centres undefined) [MEPENZOLATE BROMIDE] | 1.79 |
| CNC1=Nc2ccc(Cl)cc2C(c2ccccc2)=[N+]([O-])C1 [CHLORDIAZEPOXIDE] | 15.47 |
| Nc1nc(F)nc2c1ncn2[C@@H]1O[C@H](CO)[C@@H](O)[C@@H]1O [FLUDARABINE] | 11.26 |
| CN1[C@@H]2CC[C@H]1CC(OC(=O)C(CO)c1ccccc1)C2 (some centres undefined) | 1.53 |
| CN1C(=O)CN=C(c2ccccc2)c2cc(Cl)ccc21 [DIAZEPAM] | 9.71 |
| O=C(O[C@@H]1Cc2c(O)cc(O)cc2O[C@@H]1c1cc(O)c(O)c(O)c1)c1cc(O)c(O)c(O)c1 [EPIGALOCATECHIN GALLATE] | 13.39 |
| c1ccc2c(c1)Nc1ccccc1S2 [PHENOTHIAZINE] | -22.92 |
| Br.COc1ccc2c(c1)[C@]13CCCC[C@@H]1[C@H](C2)N(C)CC3.O [DEXTROMETHORPHAN HYDROBROMIDE] | 17.11 |
| CC[C@@H]1/C=C/C=C/C[C@H](C)[C@@H](O)[C@](C)(O)C(=O)[C@H](C)[C@@H](O)[C@H](C)C(=O)[C@H](C)[C@@H](O)[C@H](C)/C=C/C(=O)O[C@H]2[C@@H](C)[C@@H](CC1)O[C@@]1(CC[C@@H](C)[C@@H](C[C@H](C)O)O1)[C@@H]2C | 9.12 |
| COc1ccc2[nH]cc(C3=CCNCC3)c2c1.COc1ccc2[nH]cc(C3=CCNCC3)c2c1.O=C(O)CCC(=O)O | 16.86 |
| C=C(C)CN1CC[C@]23c4c5ccc(O)c4O[C@H]2c2[nH]c4ccccc4c2C[C@@]3(O)C1C5.Cl.O | 1.35 |
| C[N+]1(C)CCC(OC(=O)C(O)(c2ccccc2)C2CCCC2)C1.[Br-] (centres undefined) [GLYCOPYRRONIUM BROMIDE] | 11.8 |
| Cc1ncc2n1-c1ccc(Cl)cc1C(c1ccccc1F)=NC2.Cl [MIDAZOLAM HYDROCHLORIDE] | -27.39 |
| c1cncc([C@@H]2CCCN2)c1 [NORNICOTINE] | 12.8 |
| C[N+]1(C)CCN(c2ccccc2)CC1.[I-] [DIMETHYLPHENYLPIPERAZINIUM IODIDE] | 11.69 |
| Cl.O.Oc1ccc2c3c1O[C@H]1c4[nH]c5ccccc5c4C[C@@]4(O)C(C2)N(CC2CC2)CC[C@]314 | -20.11 |
| C[C@]12CC(C=O)=C(O)C[C@@H]1CC[C@@H]1[C@@H]2CC[C@@]2(C)[C@H]1CC[C@]2(C)O | 4.66 |
| CCOC(=O)C1(c2ccccc2)CCN(CCC(C#N)(c2ccccc2)c2ccccc2)CC1.Cl [DIPHENOXYLATE HYDROCHLORIDE] | 14.18 |
| Br.CN1[C@@H]2CC(OC(=O)[C@H](CO)c3ccccc3)C[C@H]1[C@@H]1O[C@@H]12.O.O.O (some centres undefined) | 15.22 |
| CN[C@@H]1C[C@@H](c2ccc(Cl)c(Cl)c2)c2ccccc21.Cl [INDATRALINE HYDROCHLORIDE] | -18.12 |
| CCOC(=O)C1=C(COCCN)NC(C)=C(C(=O)OC)C1c1ccccc1Cl (centres undefined) [AMLODIPINE] | -19.31 |
